Compound activity from PubChem.
Glyco luc inh: increase of ERlucT glycosylation luciferase signal, primary screen, N-linked glycosylation inhibitor project, D54 ERlucT cells, luminescence, set 2 | 360,000 tested, 0.23% active | D54 ERlucT glycosylation luciferase reporter, 24 h; percent of 100 nM tunicamycin response | reporter increase, % at 12.5 µM;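 active means mean luciferase reporter signal, scaled so untreated is 0 and the glycosylation-blocking control 100, at or above a set limit in every replicate; inconclusive means mean reaches the limit but not every replicate does; inactive means mean below the limit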;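 further: luciferase carries N-glycosylation sites so blocking glycosylation raises the light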
DSG3 Ab inh: inhibitors of pemphigus antibody binding to DSG3, primary screen, biochemical, bead-based, flow cytometry, scFv-GFP. 310,000 tested, 0.48% active. AID 588358, 2011. binding (percent of control), % at 10 µM. DSG3-coupled beads, scFv-anti-DSG3-GFP binding; stronger effect = lower value;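 active means binding more than 3 SD below its plate's average and above zero; inconclusive means below that plate limit but binding exactly zero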;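 further: hits lower antibody fragment binding to DSG3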
NSD2 HMT inh: NSD2 histone methyltransferase inhibitors, primary screen, biochemical, AlphaScreen, single concentration, set 2; Histone-lysine N-methyltransferase NSD2 (Homo sapiens), O96028; AID 743445, 2014; 310,000 tested, 0.54% active; NSD2 peptide methylation, 120 min; inhibition, % at 12.5 µM; in the data active means inhibition above about 50%
CaV13 FRET inh: Primary screen for inhibitors of IQ motif and Ca2+-dependent inactivation inhibitor domain binding in CACNA1D, Förster resonance energy transfer in living cells, …; inhibition, % at 12.3 µM; 340,000 tested, 0.098% active; AID 743397; HEK cells, CFP/YFP FRET ICDI-IQ, plate reader, 10 min; percent FRET-ratio fall versus neutral wells;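 active means mean replicate inhibition of at least 30% and at least 1% of replicates passing that level; inconclusive means only one of the two criteria is met; inactive means neither criterion is met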
ATG4B inh: ATG4B protease inhibitors, primary screen, biochemical, fluorescence, uHTS; Cysteine protease ATG4B (Homo sapiens), Q9Y4P1; ATG4B cleavage of LC3-PLA2, NBD-HPC fluorescence, 1 h; inhibition, % at 8.33 µM; 340,000 tested, 0.51% active; in the data active means inhibition above about 40%
Target sequence (Q9Y4P1 whole entry, looked up): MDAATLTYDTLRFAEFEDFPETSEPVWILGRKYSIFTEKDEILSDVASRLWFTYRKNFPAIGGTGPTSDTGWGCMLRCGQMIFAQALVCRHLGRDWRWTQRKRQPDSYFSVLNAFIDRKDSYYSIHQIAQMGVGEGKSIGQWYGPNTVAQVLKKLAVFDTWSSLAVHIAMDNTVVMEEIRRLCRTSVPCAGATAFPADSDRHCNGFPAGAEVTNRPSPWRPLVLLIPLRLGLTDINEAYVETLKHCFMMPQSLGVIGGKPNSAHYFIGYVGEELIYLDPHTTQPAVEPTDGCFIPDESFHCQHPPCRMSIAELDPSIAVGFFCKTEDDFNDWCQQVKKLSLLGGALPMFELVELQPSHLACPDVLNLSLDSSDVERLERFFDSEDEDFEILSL
Vif inh: HIV Vif self-association inhibitors, primary screen, imaging, HEK293T, single point; inhibition, % at 7.49 µM; 340,000 tested, 0.35% active; HEK293T cells, Vif self-association by quenched fluorescence, 24 h; in the data active means inhibition above about 50%, passing the limit was not always enough; inconclusive means no clear call, values can overlap the other calls; inactive means below about 31%
Large screens that a line does not name were inactive. Shown are actives, neighbours in structure and some others; about 1.9% of the full set was active somewhere.

Cc1nc2c(cc1C(=O)N/N=C/c1ccc([N+](=O)[O-])cc1)c(=O)n(C)c(=O)n2C	DSG3 Ab inh -7.8
CN(/N=C/c1ccc(-c2ccc([N+](=O)[O-])cc2)o1)c1ccccc1	none (no result: Vif inh)
Cc1ccc2c(COC(=O)c3ccccc3OC(F)F)cc(=O)oc2c1	Vif inh 52
O=C(Nc1ccccc1)c1ccc(C(=O)Nc2ccccc2)nc1	DSG3 Ab inh 23
COc1ccc(N(C)C(=O)CCC(=O)Nc2ccc3nc(N4CCOCC4)cc(C)c3c2)c(OC)c1	DSG3 Ab inh 89
Cc1nn(C)c(C)c1CNC(=O)Nc1ccc2c(c1)OCO2	none (no result: DSG3 Ab inh, NSD2 HMT inh)
COc1ccccc1NC(=O)Cn1c(O)c(N=NC(=O)c2ccccc2O)c2ccccc21	Vif inh 116
O=c1c2ccccc2sn1-c1cc(S(=O)(=O)N2CCOCC2)ccc1N1CCOCC1	DSG3 Ab inh 26
Fc1cccc(CN2CCN(Cc3nc(-c4cnccn4)no3)CC2)c1	DSG3 Ab inh -16
O=C1c2ccccc2C(=O)c2c1ccc(C(=O)N1CCCCC1)c2NCCO	none (no result: NSD2 HMT inh)
CCOC(=O)c1c(C)nc2sc(C(=O)Nc3ccc(C(C)=O)cc3)c(N)c2c1-c1ccc(OC)cc1	none
COc1ccccc1OCC(=O)N/N=C/C=C/c1ccc([N+](=O)[O-])o1	Glyco luc inh 58
Clc1ccccc1OCc1nc(-c2ccc(Br)o2)no1	none (no result: NSD2 HMT inh)
O=C(COc1ccc(C(=S)N2CCOCC2)cc1Cl)Nc1ccccc1Cl	DSG3 Ab inh 83
CCOC(=O)C1CCN(C(=O)c2cc(OCC)c(OCC)c(OCC)c2)CC1	none (no result: DSG3 Ab inh)
COc1cc(/C=C(\CC(=O)O)c2nc3ccccc3s2)ccc1OCC(=O)Nc1ccccc1F	none
Cc1ccc(C(=O)COC(=O)c2cc(=O)[nH]c3ccccc23)cc1C	Vif inh 66
COc1cc2c(cc1NC(=S)NC(=O)/C=C/c1ccc(OC)c(OC)c1)oc1ccccc12	DSG3 Ab inh 68
Cc1ccc(NC(=O)/C=C/c2ccco2)nc1	Vif inh 51
COCc1cc(C)nc(SCC(=O)Oc2ccccc2)c1C#N	none
CCCN1C(=O)/C(=C/C=C2\N(CC)c3ccccc3C2(C)C)SC1=S	none (no result: NSD2 HMT inh)
O=c1cc(-c2ccc(Cl)cc2)[nH]c2ccccc12	none (no result: Glyco luc inh, DSG3 Ab inh, NSD2 HMT inh, CaV13 FRET inh, Vif inh)
Cc1cc(C(=O)N/N=C/c2ccc(-c3cccc(Br)c3)o2)n[nH]1	none
Cc1ccc2occ(C(c3nnnn3Cc3ccccc3)N3CCOCC3)c(=O)c2c1 (stereo not drawn)	NSD2 HMT inh 67 (no result: CaV13 FRET inh)
CCCc1cc(=O)oc2cc(OCC(=O)NCc3cccs3)ccc12	DSG3 Ab inh 46
COc1ccc2c(c1)c1ccc3c(c1n2C)C(=O)C=CC3=O	Glyco luc inh 28 (no result: Vif inh)
COCCn1nnnc1SCC(=O)N1CCCCC1	none
CCCOc1ccc(-c2c(C(=O)N/N=C(\C)c3cccs3)nnn2-c2nonc2N)cc1	none
CC(/C=C/c1ccc2c(c1)OCO2)=N\NC(=O)c1cccc([N+](=O)[O-])c1	DSG3 Ab inh 84 (no result: Vif inh)
COc1cc(/C=C(\C#N)c2nc3ccccc3s2)ccc1OCC(=O)Nc1ccccc1	Glyco luc inh 71 (no result: NSD2 HMT inh, CaV13 FRET inh)
Cc1ccc2c(c1)[C@H]1[C@H](CO2)[C@H](c2ccccc2)[C@]2(C)C(=O)Nc3ccc(Cl)cc3C(=O)N12	none (no result: NSD2 HMT inh)
CCCNS(=O)(=O)c1ccc(NC(=O)Cc2cccs2)cc1	none (no result: Vif inh)
CCC(C)C(=O)Nn1c(C2CC2)nc2cc(OC)c(OC)cc2c1=O (stereo not drawn)	Vif inh 125
Cn1c(SCC(=O)N2CCc3ccccc3C2)nnc1-c1ccncc1	none
O=C(N/N=C/c1ccc([N+](=O)[O-])s1)c1ccccc1Br	Vif inh 89
Cc1ccc2c(c1)c1ccc3c(c1n2C)C(=O)C=CC3=O	Glyco luc inh 31
CCN1/C(=C/C=C/c2sc3ccccc3[n+]2CC)Sc2ccccc21	DSG3 Ab inh -10 (no result: NSD2 HMT inh, CaV13 FRET inh)
O=C(NC1CCCCC1)c1sc(=S)n2c1[nH]c(=O)c1ccccc12	none (no result: DSG3 Ab inh)
Cc1cc(=O)oc2cc(OCCSCCN3CCCCC3)ccc12	none (no result: DSG3 Ab inh)
COc1cc(C(=O)NCCCNc2nc3cc(C)cc(C)c3cc2C#N)cc(OC)c1OC	none (no result: NSD2 HMT inh)
Cc1cc(C(=O)N2CCN(S(C)(=O)=O)CC2)sc1-c1ccccc1	DSG3 Ab inh 86
CN(C)S(=O)(=O)N1C(=O)c2ccccc2C1=O	none
COc1ccc(S(=O)(=O)N2CCN(CC(=O)Nc3ccccc3OC)CC2)cc1	DSG3 Ab inh 75
Nc1nc(N)nc(-c2ccccc2-c2nc(N)nc(N)n2)n1	DSG3 Ab inh 74
CNC(=S)N/N=C/c1ccc(-c2cc([N+](=O)[O-])ccc2Cl)o1	DSG3 Ab inh -12
CCOc1ccc(N=C2NC(=O)S/C2=C\c2ccc(Cl)cc2)cc1	none
Cc1ccc2c(COC(=O)CNC(=O)c3ccccc3)cc(=O)oc2c1	none
CCc1cccc(NC(=O)CCCCCC2NC(=O)NC2C)c1 (stereo not drawn)	none (no result: NSD2 HMT inh)
O=C(CNC(=O)/C=C/c1ccco1)N=Nc1c(O)[nH]c2ccccc12	DSG3 Ab inh 45
O=C(c1cc(COc2ccc(F)cc2Cl)on1)N1CCc2sccc2C1	none
CS(=O)(=O)c1ccc(Sc2nc3ccccc3s2)c([N+](=O)[O-])c1	Glyco luc inh 40 (no result: CaV13 FRET inh)
COc1ccc(/C=N/Nc2cc(N(C)C)nc(N(C)C)n2)cc1	none
COc1ccc2nc3c(cc2c1)c(NC(=O)c1cccs1)nn3CC(C)C	CaV13 FRET inh 56
CC(=O)c1cccc(NC(=O)Cn2cnc(S(=O)(=O)N3CCC(C)CC3)c2)c1	DSG3 Ab inh 82 (no result: CaV13 FRET inh)
Cn1c(-c2ccccc2)cc2c3no[n+]([O-])c3ccc21	Vif inh 61 (no result: CaV13 FRET inh)
Cn1c(-c2ccccc2)cc2ccccc21	none
COc1ccc(N/C=C(\C=C\C#N)S(=O)(=O)c2ccccc2)cc1	Vif inh 86.7
Cc1ccc(-c2nc(CCN3C(=O)c4ccccc4C3=O)cs2)cc1	none
Cn1c(SCc2ccc(C#N)cc2)nnc1-c1ccncc1	none
